DT40 TDP1 CPT – DT40-hTDP1 cell growth loss with CPT; chicken DT40 Tdp1-/-;hTDP1 cells + 20 nM CPT, ATP luminescence, 48 h; Potency, µM (highest dose often 46.2 µM), without a hit: top-dose activity change, negative = growth inhibition, most hits filed as inhibitors; hit rate 12% among 420,000; AID 686979; note: potency is the fitted concentration of half-maximal effect; % is set by controls: 0 for no effect and ±100 for the full control effect; nearly all actives have a fitted effect of over 55% in size
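Chicken DT40 Tdp1-/- cells stably complemented with human TDP1 were seeded at 400 cells/well in medium containing 20 nM camptothecin, exposed to pin-transferred compounds, and grown at 37 °C for at least 48 hr. Viability was read as ATP luminescence.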
IL-1B inflam inh – inhibitors of inflammasome signaling (IL-1 beta secretion). THP-1 LPS/ATP IL-1B secretion, AlphaLISA, 16 h; stronger effect = lower value. hit rate 4.7% among 360,000. activity change, % at 57.5 µM; in the data active = activity change below about -50%; inconclusive = mostly about -30% to -49%; note: % is set by controls: 0 for no effect and ±100 for the full control effect
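THP-1 cells pretreated 1 hr with compounds (up to 57.5 uM final), then stimulated with LPS (250 ng/mL final) plus ATP (1.25 mM final); secreted IL-1B measured by AlphaLISA after 16 hr, decreased signal indicating inhibition.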
DT40 TDP1 no CPT – qHTS for Inhibitors of human tyrosyl-DNA phosphodiesterase 1 (TDP1): qHTS in cells in absence of CPT | DT40 Tdp1-/- hTDP1 cells, no CPT, ATP luminescence, 48 h | hit rate 15% among 420,000 | Potency, µM (highest dose often 46.2 µM), for inactives: at the top dose activity change, negative = growth inhibition, actives largely listed as inhibitors; note: potency is the fitted concentration of half-maximal effect; % is set by controls: 0 for no effect and ±100 for the full control effect; nearly all actives have a fitted effect of over 55% in size
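Growth kinetics read by CellTiter-Glo luminescence after ≥48 hr at 37 °C. Cells: DT40 Tdp1-/- stably carrying human TDP1, 400 per well, compound exposure in the absence of CPT (DMSO vehicle).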
S-ASM inh – human S-ASM enzyme inhibition; placental ASM, HMU-PC fluorogenic substrate, 60 min; P17405; Potency, µM (highest dose often 57.5 µM), without a hit: at the top dose activity change, negative = inhibition, usual class: inhibitors; hit rate 0.006% among 340,000; note: potency is the fitted concentration of half-maximal effect
Target sequence (P17405 47-631 limits assumed): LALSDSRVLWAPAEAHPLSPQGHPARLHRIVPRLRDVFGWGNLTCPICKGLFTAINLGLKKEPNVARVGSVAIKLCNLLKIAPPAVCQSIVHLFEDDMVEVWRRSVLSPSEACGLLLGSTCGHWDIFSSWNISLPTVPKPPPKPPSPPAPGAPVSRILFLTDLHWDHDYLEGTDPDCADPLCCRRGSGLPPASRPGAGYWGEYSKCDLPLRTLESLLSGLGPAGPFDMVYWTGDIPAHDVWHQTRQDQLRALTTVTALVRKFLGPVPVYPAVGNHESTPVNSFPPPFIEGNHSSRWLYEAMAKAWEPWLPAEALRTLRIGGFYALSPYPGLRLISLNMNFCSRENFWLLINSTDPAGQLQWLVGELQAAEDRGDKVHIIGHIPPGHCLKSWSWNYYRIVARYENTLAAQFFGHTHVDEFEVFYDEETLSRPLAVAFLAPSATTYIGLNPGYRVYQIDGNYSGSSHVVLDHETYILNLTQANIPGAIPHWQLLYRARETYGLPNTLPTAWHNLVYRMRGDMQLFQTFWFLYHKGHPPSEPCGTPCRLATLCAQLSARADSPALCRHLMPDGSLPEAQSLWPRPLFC
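Human placenta-derived ASM enzyme was preincubated with compound for 10 minutes at room temperature, then given fluorogenic substrate HMU-PC0 (9 uM final) for 60 minutes at 37 °C; a pH 10 stop preceded fluorescence reading at Ex 386/Em 447 nm.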
HepG2 tox – counter-screen for TGF-b inhibitors: cytotoxicity in HepG2 cells. hit rate 0.76% among 410,000. HepG2 CAGA-GFP viability, ATP luminescence, 18 h. Potency, µM (series often up to 46.1 µM), without a hit: at the top dose activity change, negative = cytotoxicity, actives largely listed as cytotoxic; note: potency is the fitted concentration of half-maximal effect
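CellTiter-Glo luminescence gave cytotoxicity after 18 hours at 37 degrees C. The cells were HepG2 CAGA-GFP in 1% FBS DMEM, stimulated with 500 pg/mL TGF-beta after compound addition. %Activity was normalised to no-cell wells (complete cell-killing) and DMSO (no toxicity), and curves were fitted and classified.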
TGFb SMAD3 inh – TGF-b pathway inhibition; HepG2 CAGA-GFP TGF-b/SMAD3 reporter, GFP fluorescence, 18 h; TGF-beta stimulated, 500 pg/mL final; Potency, µM (highest dose often 46.1 µM), without a hit: at the top dose activity, negative = inhibition, usual class: inhibitors; hit rate 1.2% among 410,000; note: potency is the fitted concentration of half-maximal effect; % is set by controls: 0 for no effect and ±100 for the full control effect; nearly all actives have a fitted effect of over 65% in size
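HEPG2 CAGA-GFP cells (1000/well, DMEM with 1% FBS) were pre-incubated 2 h at 37 degrees C, given compound by pin tool, then stimulated with TGF-beta at 500 pg/mL final for 18 h before per-cell GFP fluorescence imaging.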
* marks the source's active call; other numbers are inactive results; ? = inconclusive; . = no result given; [ ] = another dose, or the depositor's remark. Rows were chosen to be rich in hits. Some 19% of all compounds tested hit in one or more screens of this group. Unless noted, calls come from the whole dose curve; as a rule, active = well fitted curve in the direction sought with a large enough effect; inconclusive = small, poorly fitted or top-dose-only effect, or another doubt; inactive = no such curve, though single readings can be large; an effect the other way counts as inactive or inconclusive.

SMILES | DT40 TDP1 CPT | IL-1B inflam inh | DT40 TDP1 no CPT | S-ASM inh | HepG2 tox | TGFb SMAD3 inh
Cc1cccc(C)c1NC(=S)N/N=C/c1ccc(C(=O)O)cc1 | 11% | 14 | -11% | 0% | -9% | -15%
Cc1cccc(NC(=O)CSc2nnc(CNC(=O)c3ccco3)o2)c1 | 6% | 12 | 3% | -3% | -10% | 0%
CN(CC(=O)Nc1ccccc1C(=O)N1CCCC1)S(=O)(=O)c1ccc(Cl)cc1 | -17% | 9 | 1% | 4% | -2% | -4%
CCCOc1ccc(-c2nc(N3CCN(C)CC3)c3ccccc3n2)cc1 | 23µM* | -20 | ? | -4% | -55% | ?
Oc1ccc(-c2cnns2)c(O)c1 | 4.1µM* | ? | 4.6µM* | -1% | -4% | 0%
O=C(N/N=C/c1ccc(F)cc1)c1cc(-c2ccccn2)nc2ccccc12 | ? | 18 | -19% | -2% | -2% | 3%
FC(F)(F)c1cccc(NC(=S)Nc2cccc(NC(=S)Nc3cccc(C(F)(F)F)c3)n2)c1 | 29µM* | -86* | 21µM* | -15% | -26% | ?
CCS(=O)(=O)c1ncc(Cl)c(C(=O)Nc2ccccc2OC)n1 | 1µM* | -94* | 1µM* | -3% | -29% | 3.5µM*
O=C(NCCCN1CCN(c2ccc(F)cc2)CC1)Nc1ccc(Cl)cc1 | 21µM* | . | 18µM* | . | -97% | ?
O=C(COC(=O)c1ccc(F)cc1F)c1ccc[nH]1 | 1% | -11 | -8% | . | -2% | 15%
COc1cccc2cc(C(=O)CC3(O)C(=O)N(Cc4ccccc4)c4ccccc43)c(=O)oc12 (configuration not stated) | 13µM* | 4 | 6.5µM* | -1% | -27% | 8%
Cc1ccc(C(=O)N2N=C(c3cccc(NS(C)(=O)=O)c3)CC2c2cccs2)cc1 (configuration not stated) | ? | -7 | ? | -17% | -33% | ?
Fc1ccc(C2CC(c3ccco3)n3ncnc3N2)cc1 (configuration not stated) | -13% | -3 | -17% | -4% | -23% | -15%
CCOC(=O)c1c(C)[nH]c(C)c1S(=O)(=O)N1CCC(C(=O)Nc2ccc(C)c(N(C)C)c2)CC1 | -26% | . | ? | . | -4% | -22%
COc1ccccc1-n1cc(CN2CCC3(CCC(CNC(=O)c4ccccc4)O3)CC2)cn1 (configuration not stated) | 17%[9.04 µM] | . | -27% | . | . | .
C[C@@H]1CN([C@@H](C)CO)C(=O)c2cc(NS(=O)(=O)c3cccs3)ccc2O[C@H]1CN(C)Cc1ccc(C(F)(F)F)cc1 | ? | -63* | 26µM* | 0% | -18% | ?
Clc1cccc(-n2ncc3c(NC4CCCCCC4)ncnc32)c1 | 21µM* | . | ? | . | -18% | ?
O=C(OCc1cn(Cc2ccccc2)nn1)c1ccccc1 | -3% | 23 | -3% | -4% | -4% | 0%
O=C(Cc1ccc(-n2cccc2)cc1)NCc1cccs1 | 0.82µM* | 34 | 1µM* | 0% | -12% | ?
c1ccc2c(c1)CCc1c-2nc2ccccc2c1N1CCOCC1 | 12µM* | -20 | ? | 8% | -39% | ?
C(=NOCc1ccccc1)c1cccnc1 | 9% | -15 | -26% | 2% | -3% | 17%
CCN(c1ccccc1)S(=O)(=O)c1ccc(Cl)c(NC(=O)CN2CCCCCC2)c1 | 21µM* | -27 | 18µM* | 9% | 1% | ?
Cc1ccc([N+](=O)[O-])cc1N | 0% | -3 | 6% | 3% | 0% | -1%
Cc1nccn1C[C@@H]1CCc2c(c3ccccc3n2C)C1=O | ? | 4 | ? | 3% | -4% | 2%
COC(=O)c1c(C)n(-c2ccc(OC)cc2)c2ccc(O)cc12 | 12µM* | -10 | 13µM* | 3% | -18% | -2%
